Screens from PubChem.
F508del corr – CFTR F508del correction in bronchial cells; AID 720511; 350,000 compounds, 0.36% hits; CFBE cells, YFP halide quenching; stimulated with forskolin plus potentiator P3; % fluorescence drop versus neutral controls; activity (quench increase), % at 7.58 µM;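 active means mean added fluorescence quench of at least 8% versus neutral control, with both replicates also reaching 8%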;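 further: cells transiently co-express mutant CFTR-F508del with the halide-sensitive YFP; corrector assay measuring rescue of mutant channel to the surface after 24 h compound exposure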
PvdQ acylase – blocks Pseudomonas aeruginosa PvdQ acylase activity. purified PvdQ acylase, fluorescence plate reader. inhibition, % at 10 µM. 340,000 compounds, 0.063% hits. AID 488965; in the data active means inhibition above about 30%, passing the limit was not always enough
rRNA inh HTS – inhibits bacterial ribosomal RNA function over humanized ribosomes; 350,000 compounds, 1.6% hits; GFP signal change (wild-type ribosome), % (no concentration beside the values); AID 720706; E. coli WT GFP vs humanized-ribosome RFP mutants, fluorescence, 24 h; active compounds read low; DMSO median 0, no signal -100;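 active means significant combined selectivity score with lowered wild-type GFP, culture density cut under 30%, mutant RFP and density less affected; inactive means any of these conditions unmet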
ARNT TACC3 PPI – disruptors of human ARNT/TACC3 interaction; 390,000 compounds, 0.66% hits; Q9Y6A5; AID 623870; AlphaScreen His-ARNT PAS-B/GST-TACC3 binding, luminescence; TACC3 fragment carries E629A point mutation; inhibition, % at 9.99 µM;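 active means mean inhibition of replicates at least 50% and at least half of replicates each reaching 50%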
ERAP1 HTS inh – blocks human ERAP1 aminopeptidase activity | Q9NZ08 | recombinant ERAP1, Leu-AMC fluorescence, 60 min | inhibition, % at 10.7 µM | 340,000 compounds, 0.15% hits | AID 652197;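 active means mean replicate inhibition of at least 30%, or all replicates individually reaching that 30% level; inactive means mean below 30% and not every replicate reaching it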
Large screens that a line does not name were inactive. Sampled rows, rich in hits. Any-hit rate of the full collection: about 2.1%.

CN(C)S(=O)(=O)c1ccc2c(c1)C(=O)c1cc(S(=O)(=O)N(C)C)ccc1CC2	none
CC(=O)c1ccc(Nc2c3c(nc4ccccc24)CCCC3)cc1	rRNA inh HTS -35
CC(=O)N(C)C[C@H]1Oc2ccc(NS(C)(=O)=O)cc2CC(=O)N(C)C[C@H]1C	none (no result: F508del corr, PvdQ acylase, ARNT TACC3 PPI, ERAP1 HTS inh)
C[C@H]1CN([C@@H](C)CO)C(=O)Cc2cc(NC(=O)CCN3CCOCC3)ccc2O[C@H]1CN(C)C(=O)Nc1ccc2c(c1)OCO2	none (no result: PvdQ acylase)
O=C(CCCN1C(=O)/C(=C/c2ccc3c(c2)OCO3)SC1=S)Nc1ccc(C(=O)O)cc1	none (no result: rRNA inh HTS)
COc1ccc2c(c1)C(c1ccc(N3CCOCC3)cc1)=NNC(c1cccnc1)=N2	rRNA inh HTS -17 (no result: F508del corr)
COc1ccc2nc(NN=C(C)c3ccccn3)cc(C)c2c1	ARNT TACC3 PPI 70.4
C/C(CC1CC(COCC(C)C)OC1=O)=N\Nc1nc(-c2ccccc2)cs1 (stereo not given)	none (no result: F508del corr, rRNA inh HTS, ERAP1 HTS inh)
CC1=C(C(=O)NC2CCCCC2C)C2(CCC(C)CC2)OC1=O (stereo not given)	F508del corr 9.9
CN(C)CCCNC(=O)[C@@H]1[C@@H](CO)[C@@H]2Cn3c(ccc(-c4ccccc4)c3=O)[C@H]1N2C	none (no result: PvdQ acylase)
CC(=NNc1nc2ccccc2o1)c1ncccn1	ARNT TACC3 PPI 62.1
CN(C)S(=O)(=O)c1cccc(NC(=O)COC(=O)/C=C/c2ccc3c(c2)OCO3)c1	rRNA inh HTS -27
O=C(Cc1ccccn1)NCC[C@@H]1CC[C@@H](NS(=O)(=O)c2ccccc2)[C@@H](CO)O1	none (no result: PvdQ acylase)
CC(=O)NC(c1ccc(C)cc1)c1cc([N+](=O)[O-])c2cccnc2c1O (stereo not given)	rRNA inh HTS -25.0 (no result: ARNT TACC3 PPI)
Cc1cc(C(=O)N/N=C/C=C/c2ccccc2)c(C)o1	rRNA inh HTS -25
O=C(OCc1ccc(Cl)c(Cl)c1)c1cccnc1Cl	none
CCc1nnc(NC(=O)c2cc(S(=O)(=O)N3CCOCC3)ccc2N2CCCCC2)s1	ERAP1 HTS inh 56
CC1(C)CC2CC(C)(CN2C(=O)COC(=O)c2cc(Cl)cc(Cl)c2N)C1 (stereo not given)	ARNT TACC3 PPI 14
O=C(C[C@H]1CC[C@@H](NS(=O)(=O)c2ccc(F)cc2)[C@H](CO)O1)NC1CCC1	ARNT TACC3 PPI 30 (no result: PvdQ acylase)
O=C(CN1C(=O)NC2(CCCc3ccccc32)C1=O)c1ccccc1F (stereo not given)	rRNA inh HTS -35
COc1ccc(C=C2SC(=S)N(CCCC(=O)Nc3ccc(C(=O)O)c(O)c3)C2=O)cc1OC	ERAP1 HTS inh 35 (no result: PvdQ acylase, ARNT TACC3 PPI)
CCCC#Cc1ccc2c(c1)O[C@@H](CN(C)C(=O)c1ccccc1)[C@H](C)CN([C@H](C)CO)S2(=O)=O	none (no result: PvdQ acylase)
COc1ccc(C#Cc2ccc([C@H]3[C@H]4CN(C(=O)Nc5ccccc5F)CCCCN4[C@H]3CO)cc2)cc1	none (no result: PvdQ acylase)
CCCCc1cc(=O)oc2c3c(cc(OCC(=O)N4CCC[C@H]4C(=O)O)c12)OC(C)(C)CC3	none (no result: rRNA inh HTS, ARNT TACC3 PPI)
COc1ccc(C(=O)Nc2ccc(NC(C)=O)cc2)cc1S(=O)(=O)N1CCCC1	rRNA inh HTS -33
CC(NCc1ccccc1Cl)C(=O)Nc1ccc(C#N)cc1 (stereo not given)	rRNA inh HTS -29
O=C(C1CC1)N1CCN(c2ccc([N+](=O)[O-])cc2-n2cccc2)CC1	rRNA inh HTS -30
C/C=C/c1ccc([C@H]2[C@H](CO)N(C(=O)COC)[C@H]2CNC(=O)CC)cc1	none (no result: PvdQ acylase)
Cc1oc2ccc(O)cc2c1C(=O)c1ccc([N+](=O)[O-])cc1	none
CC(=O)c1ccccc1OCCCN1CCCCC1	none (no result: F508del corr, rRNA inh HTS, ERAP1 HTS inh)
CC(C)NC(=O)N(C)C[C@H]1Oc2ccc(NC(=O)NC3CCCCC3)cc2CC(=O)N([C@@H](C)CO)C[C@@H]1C	none (no result: PvdQ acylase)
COc1cc(OC)cc(-c2nc(SCC(=O)Nc3ccccc3F)n[nH]2)c1	none
N#CC(c1ccc(F)cc1)c1ccc(C(=O)c2ccccc2)cc1 (stereo not given)	PvdQ acylase 48 (no result: F508del corr, rRNA inh HTS, ERAP1 HTS inh)
Cc1onc(-c2ccc3c(c2)OCO3)c1-c1ccc2[nH]ccc2c1	none
COc1ccc(-c2cccc([C@H]3[C@@H]4C=CC[C@@H](C)[C@@H]4C(=O)N3Cc3ccccc3)c2)cc1	none (no result: ERAP1 HTS inh)
O=C(NNC(=O)c1cccc2ccccc12)c1cccc(Br)c1	rRNA inh HTS -22
Cc1cccc(C2NC(=O)c3ccccc3N2)c1 (stereo not given)	none
